Reference: PubChem BioAssay AID743126 (The Scripps Research Institute Molecular Screening Center, 2013)
The whole screen tested about 370,000 compounds, of which about 2,100 (0.57%) were called active. What follows is part of a selection rich in actives, with near analogues and random picks from the rest. A number with no mark means an inactive call.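 Rule for the calls: active = inhibition above mean plus 3 SD of compounds lying within the high and low control bounds (cut at about 19% in these data); inactive = the rest.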

Each molecule was assayed against Group 3 secretory phospholipase A2 (Homo sapiens) (UniProt Q9NZ20) (assay: human group III sPLA2 inhibitors, primary screen, biochemical, QFRET, BODIPY PC-A2 liposome substrate (AID 743126;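 note: 0% = median of test compound wells and 100% = no enzyme DMSO wells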)). Details: QFRET BODIPY PC-A2 liposome hydrolysis, fluorescence; at 12.2 µM; active compounds read high.
Chain of Group 3 secretory phospholipase A2 (Homo sapiens) (Q9NZ20 whole entry, looked up): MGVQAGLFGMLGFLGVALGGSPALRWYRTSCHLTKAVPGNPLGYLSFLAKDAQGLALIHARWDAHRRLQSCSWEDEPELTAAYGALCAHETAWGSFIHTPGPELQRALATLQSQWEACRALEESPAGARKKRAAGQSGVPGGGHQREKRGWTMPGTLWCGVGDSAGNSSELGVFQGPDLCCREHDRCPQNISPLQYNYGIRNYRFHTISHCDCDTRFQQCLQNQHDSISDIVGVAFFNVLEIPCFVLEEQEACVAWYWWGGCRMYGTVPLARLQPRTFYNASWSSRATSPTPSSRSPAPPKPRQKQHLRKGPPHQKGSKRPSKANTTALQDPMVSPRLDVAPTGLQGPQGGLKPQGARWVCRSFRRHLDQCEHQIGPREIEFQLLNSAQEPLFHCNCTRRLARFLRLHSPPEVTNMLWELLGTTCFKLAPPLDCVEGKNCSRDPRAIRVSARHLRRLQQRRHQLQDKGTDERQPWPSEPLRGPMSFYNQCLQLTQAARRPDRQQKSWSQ

Which inhibition does the source give for `C=C(C)C1CC23C(=O)C4(C(=O)c5ccccc5)C[C@@]5(C)CCC(CC2C1(C)C)(C4=O)C35OC` (stereo partly drawn) here?
Its inhibition is 4.03%.

How did the inhibition turn out when `CSc1ccc(NC(=O)/C=C/C(=O)O)cc1` was run?
The inhibition was 22.1% (active).

For `CCC(=O)c1c(CC)c2n3c1=CC[C@H]3CC(Br)C=2` (stereo partly drawn), which inhibition is on record?
Its inhibition is 1.91%.

How did the inhibition turn out when `O=C(NC1CCCCN(Cc2cccc(C(F)(F)F)c2)C1=O)c1ccccc1I` (stereo not drawn) was run?
Its inhibition is -1.99%.

`CSc1ccccc1NC(=O)CN(C)CC(=O)Nc1ccc(Cl)cc1[N+](=O)[O-]` was tested. Which inhibition did it give?
The inhibition was -3.92%.

For `CC(c1c[nH]c2ccccc12)c1c(-c2ccccc2)n(C)c2ccccc12` (stereo not drawn), which inhibition is on record?
The inhibition was -21.1%.

How did the inhibition turn out when `CCn1c(=O)n2n(c1=O)[C@@]1(C=C3CCCC[C@H]32)N=C(NC(=O)c2ccccc2)N(Cc2ccccc2)[C@H]1Cc1ccccc1` was run?
The inhibition was 10.8%.

`COC(=O)c1cccc(Cn2ccc3ccc(-c4ccc5ccn(C(=O)C6CCCCC6)c5c4)cc32)c1` was tested. Which inhibition did it give?
The inhibition was -3.82%.

`COc1ccc(Cl)cc1C(=O)NNC(=S)NC(=O)/C=C/c1ccco1` was tested. Which inhibition did it give?
Its inhibition is 2.13%.

For `COc1ccc([C@H]2OC(=O)C[C@H]2C(=O)N2CCN(c3ccccc3F)CC2)cc1OC`, which inhibition is on record?
Its inhibition is -0.35%.

For `C=C(C)C#CC(Cc1ccccc1)N(CC1CC1)/C(N)=N/C(=O)OCc1ccccc1` (stereo not drawn), which inhibition is on record?
The inhibition was 7.88%.

How did the inhibition turn out when `CCCCn1c(=S)[nH]c2ccccc2c1=O` was run?
Its inhibition is 25.3% (active).

With `Cc1ccc(NC(=O)C2CC2c2ccccc2)cc1` (stereo not drawn) as the molecule, how does the inhibition read?
The inhibition was -0.8%.

For `CCCCn1c(N)c(N(CCOC)C(=O)COc2c(C)cccc2C)c(=O)[nH]c1=O`, which inhibition is on record?
Its inhibition is 21.9% (active).

For `Brc1ccc(C2CC(c3ccccc3)=Nc3ccccc3N2)cc1` (stereo not drawn), which inhibition is on record?
Its inhibition is -5.39%.

With `COCCN(C(=O)c1ccco1)c1nnc(-c2ccc(OC)cc2)s1` as the molecule, how does the inhibition read?
The inhibition was -1.24%.

How did the inhibition turn out when `O=C(CSc1nc2ccccc2n1Cc1ccccc1)NNC(=S)Nc1ccccc1` was run?
Its inhibition is 34.3% (active).

With `O=C(CCS(=O)(=O)c1ccccc1)Nc1ccc(Cl)c(Cl)c1` as the molecule, how does the inhibition read?
Its inhibition is -9.24%.

Which inhibition does the source give for `CCc1cc(C(c2ccccc2OC)N2CCOCC2)c(NC(=O)c2ccccc2)s1` (stereo not drawn) here?
Its inhibition is -10.3%.

For `COc1ccc(C(=O)NN2C(=O)C3C(c4ccccc4)C=CC(c4ccccc4)C3C2=O)cc1` (stereo not drawn), which inhibition is on record?
Its inhibition is -36.3%.

For `C[C@@H](NC(=O)c1ccccc1OCC(=O)Nc1ccc(I)cc1)C(=O)N(C)Cc1ccccc1`, which inhibition is on record?
Its inhibition is -8.83%.

Which inhibition does the source give for `O=C(Nc1cccc(Cl)c1)OC1CC2CC1[C@H]1CCCCN1[C@H]2Cc1ccccc1` (stereo partly drawn) here?
Its inhibition is -3.5%.

How did the inhibition turn out when `CCCC[C@H](C(=O)N(CC)c1ccccc1)[C@@H](O)c1ccc2ccccc2c1` was run?
Its inhibition is -3.7%.

Which inhibition does the source give for `COC(=O)C[C@H]1CC[C@H]2[C@H](COc3ccc(NC(=O)C4CC4)cc3C(=O)N2C)O1` here?
Its inhibition is -1.19%.

`COc1cc(OC)cc(-c2nc3nc(C)c(CCC(=O)NCc4ccco4)c(C)n3n2)c1` was tested. Which inhibition did it give?
The inhibition was 9.12%.

Which inhibition does the source give for `COC(=O)[C@]1(C#N)CC(=O)N(CC2CCCCC2)[C@@H]1c1ccccc1` here?
Its inhibition is 4.27%.

For `CC(C)(C)OC(=O)NCCc1ccccc1/C=C/S(=O)(=O)NCc1ccc(F)cc1`, which inhibition is on record?
The inhibition was -1.5%.

With `O=S1(=O)c2c(cccc2N2CC[C@H](O)C2)O[C@@H]2CCN1C2` as the molecule, how does the inhibition read?
Its inhibition is 4.99%.

`Cc1ccc(C2Nc3ccccc3C(=O)N2CCN2CCNC2=O)cc1` (stereo not drawn) was tested. Which inhibition did it give?
The inhibition was 19.3% (active).

Which inhibition does the source give for `Cc1ccc(NC(=S)NNC(=O)CSc2nnc(SCc3ccccc3Cl)s2)cc1` here?
Its inhibition is 19.7% (active).

`CC(C)(c1ccccc1)c1ccc(OCCN)cc1` was tested. Which inhibition did it give?
The inhibition was 23.6% (active).

How did the inhibition turn out when `O=C(CCl)NNc1cccc(Cl)n1` was run?
Its inhibition is 71% (active).

Which inhibition does the source give for `CCn1c(SCC(=O)Nc2ccccc2F)nc2c(c1=O)SC(C)C2` (stereo not drawn) here?
Its inhibition is 0.02%.

Which inhibition does the source give for `O=C(CCCCCN1C(=O)C2C3C=CC(C3)C2C1=O)Nc1ccccc1` (stereo not drawn) here?
The inhibition was -2.11%.

Which inhibition does the source give for `CCC(c1nnc(SCC(=O)NNC(=O)c2ccccc2)n1Cc1ccccc1)N(C)C` (stereo not drawn) here?
The inhibition was -0.56%.

How did the inhibition turn out when `O=C(NCc1ccc(Cl)cc1)C1CCCN(c2nc3ccccc3o2)C1` (stereo not drawn) was run?
Its inhibition is 0.81%.

How did the inhibition turn out when `CC(=O)/C(=N\Nc1ccc(Cl)cc1Cl)Sc1cccc2cccnc12` was run?
The inhibition was 20.9% (active).

How did the inhibition turn out when `CC(NC(=O)Cn1cc(C(F)(F)F)cc(Cl)c1=O)c1ccccc1` (stereo not drawn) was run?
Its inhibition is 0.8%.

How did the inhibition turn out when `Cc1c[nH]c2cccc(-c3ccc(Cl)cc3)c12` was run?
Its inhibition is -16.5%.

`C=CCN1C(C(=O)OC)CN(Cc2cn(Cc3ccccc3)nn2)CCS1(=O)=O` (stereo not drawn) was tested. Which inhibition did it give?
Its inhibition is 1.48%.

Which inhibition does the source give for `S=C(Nc1ccc(Br)cc1Cl)NC1CCN(Cc2ccccc2)CC1` here?
Its inhibition is 0.32%.

Which inhibition does the source give for `CC1Oc2ccccc2N(Cc2cccnc2)C1=O` (stereo not drawn) here?
Its inhibition is 7.65%.

For `Cc1cccc(N(Cc2ccccc2)C(=O)c2cc(S(=O)(=O)N3CCOCC3)ccc2F)c1`, which inhibition is on record?
The inhibition was -1.09%.

With `CCOC(=O)C(CC)Sc1ncnc2c1nnn2-c1ccc(F)cc1` (stereo not drawn) as the molecule, how does the inhibition read?
The inhibition was -1.68%.

Which inhibition does the source give for `C=CCOc1ccc(/C=N/n2cncn2)cc1OC` here?
The inhibition was 2.27%.

For `Cc1ccc(CN2CCCCC(NC(=O)C3CCCCC3)C2=O)cc1` (stereo not drawn), which inhibition is on record?
The inhibition was 2.08%.

How did the inhibition turn out when `COc1cccc(NC(=O)CCNS(=O)(=O)c2ccc3c(c2)oc(=O)n3C)c1` was run?
The inhibition was 5.16%.

Which inhibition does the source give for `CN(C)S(=O)(=O)c1cccc(NC(=S)N/N=C/C(=O)c2ccccc2)c1` here?
Its inhibition is 24% (active).

With `Cc1ccc(S(=O)(=O)NCc2nc3ccccc3c(=O)n2N)cc1` as the molecule, how does the inhibition read?
Its inhibition is 2.93%.

Which inhibition does the source give for `Oc1ccc2ccccc2c1N=Nc1nccs1` here?
The inhibition was 19.4% (active).

For `COc1ccc(N2CCN(CCNS(=O)(=O)c3ccc(Cl)s3)CC2)cc1`, which inhibition is on record?
Its inhibition is 0.02%.

With `O=C(NNc1nc(N2CCCC2)nc(N2CCCC2)n1)c1ccccc1` as the molecule, how does the inhibition read?
The inhibition was -2.93%.

`CCOc1ccc(Br)cc1CSC(=N)N` was tested. Which inhibition did it give?
Its inhibition is 34.9% (active).

`N#CC1(Nc2ccc3c4c(cccc24)CC3)CCCCC1` was tested. Which inhibition did it give?
The inhibition was -35.6%.

Which inhibition does the source give for `CN[C@H]1C[C@H]2c3cc(N4CCOCC4)ccc3CCN2C[C@H]1[C@H](C)O` here?
The inhibition was 7.01%.

For `CC(Oc1ccc(Cl)cc1)C(=O)Nc1ncccn1` (stereo not drawn), which inhibition is on record?
Its inhibition is 1.61%.

For `COc1cccc2c1OCC1COc3c(c(=O)n(C)c(=O)n3C)C21` (stereo not drawn), which inhibition is on record?
The inhibition was 8%.

`O=C(NN1C(=O)C2CCCCC2C1=O)c1ccco1` (stereo not drawn) was tested. Which inhibition did it give?
Its inhibition is -6.36%.
